Pf growth 48h – inhibits P. falciparum growth in the first generation, 48 h | P. falciparum luciferase growth in erythrocytes, 48 h | Potency, µM (series often up to 28.7 µM), for inactives: at the highest dose activity change, negative = inhibition, most hits filed as inhibitors | 310,000 tested, 5.9% active; note: potency is the fitted concentration of half-maximal effect; % is set by controls: 0 for no effect and ±100 for the full control effect
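Luminescence readout; reporter = integrated firefly luciferase in P. falciparum. RBC culture at 2% hematocrit, 0.1% parasitemia final, 37 C/5% CO2; decreased signal taken as growth inhibition.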
CHX counter – counter-screen hit for Shiga toxin inhibitors, cycloheximide; AID 2314; 300,000 tested, 12% active; cell reporter, cycloheximide protein synthesis inhibition counterscreen; max response, %; in the data active = max response mostly above about 13%, no sharp cut-off; inactive = mostly below about 14%; note: read at 38.3 µM for the half of the compounds with a filed dose; 0% is about no effect
Pf growth 96h – P. falciparum growth inhibition at 96 hour, primary screen for plastid delayed-death inhibitors. P. falciparum luciferase reporter growth, 96 h. 320,000 tested, 6.9% active. AID 504834. Potency, µM (series often up to 28.7 µM), for the others: at the top dose activity change, negative = inhibition, usual class: inhibitors; note: potency is the fitted concentration of half-maximal effect; % is set by controls: 0 for no effect and ±100 for the full control effect
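Luminescence readout: decreased luciferase signal marks inhibited growth of reporter-expressing P. falciparum in infected red cells (2% hematocrit, 0.05% parasitemia final), exposed to compound two generations (96 h, 37 C, 5% CO2).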
HCMV antiviral – blocks human cytomegalovirus replication | HFF cells, HCMV-luciferase reporter, 72 h; stronger effect = lower value | activity change, negative = inhibition, % at 57.5 µM | 410,000 tested, 4.5% active | AID 1259415; in the data active = activity change below about -60%; inconclusive = no clear call, values can overlap the other calls; inactive = above about -39%; note: % is set by controls: 0 for no effect and ±100 for the full control effect
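Screen run at 2 compound doses on HFFs infected with reporter HCMV, MOI 1 PFU/cell. Luciferase activity from cell lysates at 72 h post infection gave inhibition relative to buffer-only and Salinomycin wells.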
Shiga inhibitor – blocks Shiga toxin action in Vero cells; Vero cells, Shiga toxin protein synthesis inhibition reporter; inhibition, % at 38.7 µM; 290,000 tested, 9.2% active; in the data active = inhibition mostly above about 28%, no sharp cut-off; inactive = mostly below about 43%; note: 0% is about no effect
Active calls of the source: *; ? = inconclusive; nt = no result given; [ ] = another dose, or the depositor's remark. Compounds with a hit are over-represented: about 20% of the library has one in this group of screens. Unless noted, calls come from the whole dose curve; as a rule, active = well fitted inhibition curve with a large enough effect; inconclusive = small, poorly fitted or top-dose-only effect, or another doubt; inactive = no such curve, though single readings can be large or run the other way.

SMILES	Pf growth 48h	CHX counter	Pf growth 96h	HCMV antiviral	Shiga inhibitor
COC(=O)c1ccc(COC(=O)c2cc3ccccc3oc2=O)cc1	9.9%	11.4*	?	-12.0	23.7
C=CCOc1ccc(C2/C(=C(/O)c3ccc(OC)cc3)C(=O)C(=O)N2CCN2CCNCC2)cc1 (centres undefined)	nt	1.6	22.3%	-26.1	2.7
CCOc1ccc(N(C(=O)Cn2nnc3ccccc32)C(C(=O)NC(C)(C)CC)c2cccn2C)cc1 (centres undefined)	13.1µM*	-1.4	1.6%	17.2	11.5
Cc1ccc(-n2c(C)c(C)c3c(NCCN(C)C)ncnc32)cc1	-0.2%[0.00184 µM]	0.2	3.2%	13.8	3.7
CN(C1CC(C)(C)NC(C)(C)C1)S(=O)(=O)CC12CCC(CC1=O)C2(C)C (centres undefined)	0.6%	0.5	15.1%	0.0	-9.8
S=C(NCc1ccccc1)NC1CCSc2ccccc21 (centres undefined)	1.5%	-4.4	?	-26.7	-20.2
O=C(CN1CCCC1c1ccc2c(c1)OCCO2)NC(=O)Nc1ccccc1 (centres undefined)	?	nt	?	0.0	nt
Cc1ccccc1CSc1ccc(-c2ccc3c(c2)OCO3)nn1	65.0%	49.1*	103.1%	-31.9	82.2*
O=C(NCCN1CCC(n2c(=O)[nH]c3ccccc32)CC1)c1cccc(F)c1	nt	nt	nt	-4.4	nt
CCN(CC)S(=O)(=O)c1cc(NC(=O)C2CCN(c3ncnc4sc(C)c(C)c34)CC2)ccc1Cl	11.7µM*	nt	5.22µM*	-82.3*	nt
CCNC(=S)N1CCN(C(=O)C(Cc2ccccc2)NC(C)=O)CC1 (centres undefined)	54.4%	4.4	10.4µM*	?	20.8
Cc1ccc(OCC(=O)O/N=C(\N)c2ccccn2)cc1	410.7%	50.4*	471.7%	60.3	80.3*
COc1c(C)cc(C(=O)C2CCCN(C(=O)c3cc(C4CC4)[nH]n3)C2)cc1C (centres undefined)	?	4.9	?	-5.8	-2.9
Cc1ccnc(N/N=C/c2ccccc2)n1	79.2%	28.3*	-26.6%	37.2	57.5*
COc1ccc2sc3c(=O)[nH]c4ccccc4c3c2c1	6.9%	1.4	-0.2%	-82.9*	-4.8
Cc1ccc(F)cc1NC(=O)CSc1nnc(CNC(=O)c2ccco2)n1C	31.1%	nt	-1.1%	26.3	nt
CCc1cc(C(=O)NCc2ccccc2)no1	nt	nt	nt	26.6	nt
CCN(CC)c1ccc(-c2n[nH]c(=S)n2-c2ccccc2)cc1	-26.9%	-1.9	?	66.8	16.3
CCNC(=S)Nc1ccc(N(c2ccccc2)C(C)C)cc1	-0.2%	17.4*	nt	-10.4	57.0*
COc1ccc(/C=N\NC(=O)c2ccccc2)cc1COc1ccc(F)cc1	?	27.2*	?	40.1	198.0
Clc1ccc(CCNc2nc3cc(Cl)c(Cl)cc3n3cnnc23)cc1	nt	nt	nt	-0.3	nt
COc1cc(C#Cc2c(-c3cncn3C)n(C)c3ccc(-c4ccc(OC)c(OC)c4)cc23)cc(OC)c1	1.31µM*	nt	5.22µM*	58.2	nt
O=C(NCCc1ccc(Cl)cc1)C1COc2ccccc2O1 (centres undefined)	2.4%	12.7*	-1.6%	11.9	-2.9
CC(C)(C)c1ccc(-c2nc(NCc3cccnc3)c3ccccc3n2)cc1	?	51.3*	17.1%	-72.0*	76.4*
CCOC(=O)CSc1nc2c([nH]c3ccccc32)c(=O)n1-c1ccc(OC)cc1	nt	nt	nt	0.0	nt
SMILES	Pf growth 48h	CHX counter	Pf growth 96h	HCMV antiviral	Shiga inhibitor
O=C(CSCc1cnn(-c2ccccc2)c1-n1cccc1)NCc1ccccc1F	nt	nt	nt	-75.8*	nt
Cc1cc(OCCN2CCOCC2)ccc1Cl	90.5%	31.7*	?	14.8	137.7*
O=C(N1CCCCC1)N1CCC(c2nc3ccccc3[nH]2)CC1	-1.4%	-4.3	2.8%	-1.8	-7.0
CCNC(=S)N/N=C/c1cn(Cc2ccc(F)cc2)c2ccccc12	?	0.4	?	-0.5	-13.1
Cc1ccc2nc(C3CCN(C(=O)NCc4ccccc4)CC3)[nH]c2c1	-21.5%	-2.2	nt	-88.2*	-3.3
CCN1C(=O)/C(=C2/Sc3ccccc3N2CC)SC1=S	8.5%	-2.4	?	-24.7	nt
CC(=O)Nc1ccc2ccccc2c1	nt	29.2*	74.5%	nt	43.0
